Screening data: PubChem, National Center for Advancing Translational Sciences (NCATS)
HT1080 IDH1KD tx: HT-1080 IDH1 knockdown cell toxicity (counter line); HT-1080 IDH1 knockdown viability, ATP luminescence, 48 h; Potency, µM (doses to about 46.1 µM), for the others: at the highest dose activity, negative = toxicity, most hits filed as cytotoxic; 360,000 compounds, 2% hits;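 also: 0% = DMSO wells and -100% = cell-free medium wells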
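IDH1KD HT-1080 cells, 750/well, RPMI + 5% FBS; compound pinned after 2 h settling; 48 h, 37 °C; CellTiter-Glo luminescence; % activity normalised to DMSO and no-cell wells; curves fitted, classed by r2 and efficacy.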
HT1080-NT tox: kills 2HG-producing HT-1080-NT fibrosarcoma cells; HT-1080-NT fibrosarcoma viability, CellTiter-Glo ATP luminescence, 48 h; Potency, µM (series often up to 46.1 µM), for the others: at the top dose activity, negative = less viability, actives largely listed as cytotoxic; 360,000 compounds, 1.6% hits;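 also: NT is the 2HG producing partner of a matched IDH1 knockdown line; 0% = DMSO-treated cells and -100% = media-only wells without cells; nearly all actives have a fitted effect of over 55% in size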
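Viability by CellTiter-Glo luminescence after 48 h compound exposure at 37C of HT-1080-NT cells (750/well, RPMI, 5% FBS). % activity scaled between DMSO wells and medium-only wells, then curve-fitted and categorized by curve class.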
MCF10A rereplic: inducers of DNA re-replication in MCF 10A breast cells; MCF 10A DNA re-replication, Hoechst nuclear intensity, 48 h; 350,000 compounds, 2.9% hits; Potency, µM (highest dose often 46.1 µM), for the others: at the top dose activity, positive = re-replication, usual class: activators; also: % of control where 0% means no effect; nearly all actives have a fitted effect of over 50% in size
KB-V1 cytotox: KB-V1 MDR subline cytotoxicity; KB-V1 MDR cells viability, CellTiter-Glo, 72 h; Potency, µM (doses to about 46.1 µM), actives largely listed as cytotoxic; 400,000 compounds, 3.4% hits; AID 1347076; also: % is scaled to controls: 0 for no effect and ±100 for the full control effect; nearly all actives have a fitted effect of over 60% in size
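Readout: CellTiter-Glo luminescence, 10 min after addition. Cells: KB-V1 MDR subline, 72 h at 37 degrees C with compound. Analysis: corrected, normalized data fitted to concentration-effect curves.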
SW480 rerep: induces DNA re-replication in SW480 colon adenocarcinoma cells | Potency, µM (top dose mostly 46.1 µM), inactives show top-dose re-replication activation, most hits filed as activators | SW480 DNA re-replication, Hoechst DNA content imaging, 48 h | 340,000 compounds, 1.8% hits; also: % of control where 0% means no effect; nearly all actives have a fitted effect of over 55% in size
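Per well, 250 cells were exposed to pinned compound for 48 hr. Nuclear DNA was visualised with Hoechst (40 min, 37 C) and total object intensity recorded by fluorescence scanning.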
KB-3-1 cytotox: KB-3-1 parental cell cytotoxicity. KB-3-1 viability, CellTiter-Glo ATP luminescence, 72 h. AID 1347075. Potency, µM (series often up to 46.1 µM), actives largely listed as cytotoxic. 400,000 compounds, 1.4% hits; also: % is scaled to controls: 0 for no effect and ±100 for the full control effect; nearly all actives have a fitted effect of over 60% in size
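Screening of KB-3-1 cells (DMEM, 10% FBS, phenol-red free) ran from lowest to highest compound concentration; after 72 h at 37 °C viability was read luminescently and curves fitted.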
* = called active by the depositor; i = inactive; ? = inconclusive; · = not tested or not shown; [ ] = another dose, or the depositor's remark. Sampled rows, rich in hits. Any-hit rate of the full collection: about 7.9%. Calls follow the shape of the dose curve; as a rule, active = well fitted curve in the direction sought with a large enough effect; inconclusive = small, poorly fitted or top-dose-only effect, or another doubt; inactive = no such curve, though single readings can be large; an effect the other way counts as inactive or inconclusive. Potency is read from the fitted curve at half-maximal effect.

SMILES	HT1080 IDH1KD tx	HT1080-NT tox	MCF10A rereplic	KB-V1 cytotox	SW480 rerep	KB-3-1 cytotox
NC(=O)C1(N2CCCCC2)CCN(c2nc(-c3ccc(Br)cc3)cs2)CC1	23.8%	14.0%	?	23.1µM*	-3.4%	i
O=C(CCN1CCN(c2ccccc2)CC1)NNC(=O)c1cccc2ccccc12	9.6%	6.7%	1.5%	18.4µM*	-1.8%	i
Cc1nn(CCCC(=O)Nc2cnn(Cc3ccc(F)cc3)c2)c(C)c1[N+](=O)[O-]	2.3%	1.8%	-2.2%	i	-2.2%	i
C=CCN1C(=O)/C(=C/c2ccc(OC(C)=O)c(OCC)c2[N+](=O)[O-])SC1=S	20.6µM*	9.2µM*	3.66µM*	?	23.3%	?
O=C(Nc1ccccc1)c1ccc(CN2CCc3ccccc3C2)cc1	-25.8%	-10.6%	?	?	9.7%	?
O=C(Nc1nc(-c2ccccc2)nc2ccccc12)c1ccc(F)cc1	24.0%	1.8%	18.4µM*	i	?	i
COCCCn1c(C(=O)Nc2ccc3c(c2)OCO3)cc2c(=O)n3cccc(C)c3nc21	14.1%	7.9%	·	i	·	i
COc1ccccc1-n1c(-c2ccccc2)n[nH]c1=S	2.59µM*	?	?	i	-5.9%	?
Cc1nn(-c2ccccc2)c(C)c1/C=N/NC(=O)CSc1nnc(-c2ccccc2)n1-c1ccc(Cl)cc1	-15.9%	1.3%	?	i	-4.2%	i
COc1cc2c(cc1OC)C(c1cc(C)ccc1C)CC(=O)N2 (stereo not given)	-3.9%	-11.5%	0.651µM*	?	-0.1%	i
O=C(Nc1ccccc1C(F)(F)F)Nc1c[nH]c(=O)[nH]c1=O	·	·	·	i	·	i
CC1CCN(CCOCCOc2ccc(Cl)cc2Br)CC1	?	?	?	?	-7.1%	i
C/C(=N\Nc1cc(N2CCCCC2)nc(C)n1)c1ccc(Br)cc1	?	?	11.6µM*	?	?	?
COc1ccc(CCNc2nc(-c3cccnc3)nc3ccccc23)cc1OC	10.3µM*	?	?	8.2µM*	?	i
O=C(O)CN1C(=O)C=CC1=O	3.7%	15.2%	·	i	·	i
O=C(Nc1ccccc1)c1snc2c(=O)[nH]cnc12	10.1%	10.8%	-3.3%	4.11µM*	-120.7%	?
Cc1sc2nc(C)n(/N=C/c3ccc(O)cc3)c(=O)c2c1C	12.8%	2.9%	1.4%	i	0.1%	i
O=C(Nc1cc(=O)[nH]c(=O)[nH]1)c1cc(Cl)ccc1Cl	3.26µM*	?	?	?	20.6µM*	4.11µM*
CC(C)(C)c1ccc(/C=C2\Oc3cc(O)ccc3C2=O)cc1	?	?	20.6µM*	i	20.6µM*	16.4µM*
CSCCC(c1nc2ccccc2[nH]1)n1c(=O)c(-c2cc3ccccc3[nH]2)nc2ccccc21 (stereo not given)	?	?	·	i	·	i
COC(=O)c1cc(-c2ccc(OC)c(OC)c2)c2c(=O)[nH]c(=O)n(C)c2n1	0.3%	1.7%	6.51µM*	i	29.3%	i
COc1cc(C(=O)OCC(=O)Nc2ccccc2C(=O)NC2CC2)c([N+](=O)[O-])cc1OC	-0.9%	-9.2%	15.4%	i	-13.9%	i
Cc1ccc(-n2nnc3c(SCC(=O)NCc4ccco4)ncnc32)cc1	?	?	23.1µM*	?	7.7%	?
O=C(Nc1ccc(OC(F)(F)F)cc1)c1cc(S(=O)(=O)N2CCCCC2)ccc1N1CCOCC1	-11.1%	-15.3%	·	i	·	i
CCOC(=O)c1cc(S(=O)(=O)N2CCN(c3cc(C)ccc3C)CC2)[nH]n1	·	·	·	i	·	i
SMILES	HT1080 IDH1KD tx	HT1080-NT tox	MCF10A rereplic	KB-V1 cytotox	SW480 rerep	KB-3-1 cytotox
COc1ccccc1N1CCN(S(=O)(=O)c2ccc(-c3cnc(C4CC4)o3)cc2)CC1	-9.7%	0.0%	?	?	-9.6%	?
CN(C)c1ccc(C=c2c3cc([N+](=O)[O-])ccc3n3c2cc(-c2ccccc2)[n+]3C)cc1	10.3µM*	?	?	i	6.6%	5.17µM*
c1ccc2nccnc2c1	·	·	·	?	·	4.61µM*
CCOC(=O)c1c(C=O)c(C)n(Cc2ccc(Cl)cc2)c1C	-13.1%	0.8%	11.6µM*	3.66µM*	1.0%	i
O=C(Nc1ncc(Br)s1)C(Cc1ccccc1)n1cccc1 (stereo not given)	-26.5%	25.9µM*	19.4%	i	10.3%	i
CCCCCOC(=O)Cn1c(=O)c2c(nc(N3CCOCC3)n2C)n(C)c1=O	-2.5%	-0.7%	19.6%	16.4µM*	-16.7%	i
CC(CSC(=O)c1ccccc1)C(=O)N1c2ccccc2CC1C(=O)O (stereo not given)	-5.5%	-5.7%	·	i	·	i
O=[N+]([O-])c1ccc(NCCc2ccccc2)c(Br)c1	1.1%	2.4%	5.3%	i	-3.4%	i
CC(NC(=O)CNC(=O)c1cccc(Cl)c1)c1ccccc1 (stereo not given)	0.0%	4.9%	-3.4%	i	-3.4%	i
Cc1ccccc1Cn1c2ccccc2c2cnn(CC(=O)NCCCc3ccccc3)c(=O)c21	·	·	·	i	·	i
CSCCC(NS(=O)(=O)c1ccc2ccccc2c1)C(=O)OCC(=O)c1ccc(C(C)C)cc1 (stereo not given)	-14.4%	-3.0%	-2.1%	18.4µM*	?	i
O=C(NNc1ccccn1)C(=O)NNS(=O)(=O)c1ccc(F)cc1	-26.9%	-12.1%	?	?	?	i
CCOC(=O)C1=CCN(S(=O)(=O)c2ccc(F)cc2)C1c1cccc(Cl)c1 (stereo not given)	-15.2%	-10.1%	·	8.2µM*	·	?
Cn1cnc([N+](=O)[O-])c1Oc1cccc2ccccc12	20.6µM*	?	20.6µM*	?	?	20.6µM*
Cc1ccc(NC(=O)c2cc3c(s2)CCCC3)cc1S(=O)(=O)Nc1ccccc1Cl	?	-3.6%	16.8%	?	?	?
Cc1ccc(-n2nc3c(N4CCC(C(=O)NCc5ccccc5Cl)CC4)nnc(C)c3c2C)cc1	·	·	·	i	·	i
CCC(C)NCCCOc1c(C)cc(C)cc1Br (stereo not given)	?	?	?	i	16.4µM*	i
COc1ccc(C(CNC(=O)c2ccc(S(=O)(=O)Nc3ccccc3OC)cc2)N2CCCC2)cc1 (stereo not given)	-1.6%	-0.4%	-1.9%	i	-11.5%	i
